Results filed as inconclusive are left out. Unmarked numbers belong to inactive results. Calls of active or inactive are those of the source. Calls come from the whole dose curve; as a rule, active = well fitted cell-killing curve with a large enough effect; inconclusive = small, poorly fitted or top-dose-only effect, or effect the other way; inactive = no such curve, though single readings can be large or run the other way.
Potency is the fitted concentration of half-maximal effect.

This assay is described as follows: Quantitative High-Throughput drug screen in 47 multiple myeloma cell lines against the NCATS MIPE library collection: KMS26_JCRB cell viability assay (AID 1918975). Note: nearly all actives have a fitted effect of over 45% in size. Conditions: KMS26 myeloma cells viability, CellTiter-Glo ATP, 48 h; series mostly up to 45.8 µM; viability (% of DMSO): at the top concentration. In outline:
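Relative luminescence from CellTiter-Glo served as the viability signal, referenced to DMSO-treated (100%) and cell-free medium (0%) controls. Treatment lasted 48 hours at 37C with 500 cells per well.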
Turning to `CC(C)=CCCC(C)=CCCC(C)=CCCC(C)=CCCC(C)=CCCC(C)=CCCC(C)=CCCC(C)=CCCC(C)=CCO`, the “viability (% of DMSO)” value was 127%.

On to `CCCCC[C@H](O)C=C[C@H]1[C@H](O)CC(=O)[C@H]1CCCCCCC(=O)O`, for which the “viability (% of DMSO)” value was 119%.

With `OC[C@H]1O[C@@H](O[C@H]2[C@@H](O)[C@@](O)(CO)O[C@@H]2CO)[C@H](O)[C@@H](O)[C@@H]1O`, the “viability (% of DMSO)” value was 98.5%.

With `CCCCCCCCCCCCCCCC(=O)O[C@H]1[C@@H](O)[C@@H](O)[C@@H]([C@H](NC(=O)[C@@H]2C[C@@H](CCC)CN2C)[C@H](C)Cl)O[C@@H]1SC`, the “viability (% of DMSO)” value was 137%.

`COc1ccc(CCC(=O)Nc2nc3ccc(Cl)cc3s2)cc1OC`: the “viability (% of DMSO)” value was 125%.

For `CC(C)CNc1ccnc(NCc2csc(-c3ccccc3)n2)n1`, the Potency is 16.6 µM (active).

Turning to `NS(=O)(=O)c1cc(Cl)c(Cl)c(S(N)(=O)=O)c1`, the “viability (% of DMSO)” value is 136%.

As to `O=C(Nc1ncc(SCCN2CCCC2)s1)[C@]1(c2ccc(S(=O)(=O)C3CC3)cc2)C[C@@H]1C1CCCCC1`, the Potency is 23.5 µM (active).

On to `COc1cc(F)c(C(C)C)cc1-c1ccc(C(F)(F)F)cc1CN1C(=O)O[C@H](c2cc(C(F)(F)F)cc(C(F)(F)F)c2)[C@@H]1C`, for which the “viability (% of DMSO)” value is 119%.

Turning to `CC(C)C[C@@H](C(=O)N[C@H](C(=O)OC1CCCC1)c1ccccc1)[C@H](O)C(=O)NO`, the Potency was 18.7 µM (active).

Consider `CCCCC(C)(C)[C@H](O)C=C[C@H]1[C@H](O)CC(=O)[C@H]1CC=CCCCC(=O)O`, for which the Potency was 16.6 µM (active).

For the compound `O=C(O)CCC=CCC[C@@H]1[C@H](N2CCCCC2)[C@@H](O)C[C@@H]1OCc1ccc(-c2ccccc2)cc1`, the “viability (% of DMSO)” value is 125%.

With `O=C(Nc1cccc(C(F)(F)F)c1)Nc1cc(S(=O)(=O)NC2CC2)ccc1-c1ccsc1`, the Potency was 16.6 µM (active).

As for `O[C@@H](COc1cccc2ncccc12)CN1CCN(C2c3ccccc3[C@@H]3[C@H](c4ccccc42)C3(F)F)CC1` (some centres not stated), the Potency was 20.9 µM (active).

As to `CC(C)(O)CC(=O)NCCn1ccc2ncnc(Nc3ccc(Oc4cccc(C(F)(F)F)c4)c(Cl)c3)c21`, the Potency is 26.4 µM (active).

In the case of `CN1CC(=O)NC1=NC(=O)Nc1cccc(Cl)c1`, the Potency is 18.7 µM (active).

Turning to `C[C@@H]1CC=CC=CC=CC=C[C@@H](O[C@@H]2O[C@H](C)[C@@H](O)[C@H](N)[C@H]2O)C[C@@H]2O[C@](O)(C[C@@H](O)C[C@@H]3O[C@@H]3C=CC(=O)O1)C[C@H](O)[C@@H]2C(=O)O`, the “viability (% of DMSO)” value was 91.7%.

As for `CC1(C)[C@H]2CC[C@]3(C)[C@@H](C(=O)C=C4[C@@H]5C[C@@](C)(C(=O)O)CC[C@]5(C)CC[C@]43C)[C@@]2(C)CC[C@@H]1O`, the “viability (% of DMSO)” value was 112%.

Turning to `CN(C)N=Nc1nc[nH]c1C(N)=O`, the Potency was 20.9 µM (active).

For `COc1ccc2cc1Oc1ccc(cc1)C[C@H]1c3cc(c(OC)cc3CCN1C)Oc1c(OC)c(OC)cc3c1[C@H](C2)N(C)CC3`, the Potency is 14.8 µM (active).

For `COc1cc2c(cc1OC)[C@@H]1Cc3ccc(OC)c(OC)c3CN1CC2`, the Potency was 4.69 µM (active).

Turning to `O=C(Nc1cccc(Cl)c1)Nc1ncc(CCNc2ncnc3ccsc23)s1`, the Potency was 2.64 µM (active).

Take `COC1CCC(C(=O)c2ccc3nc4c(cc3c2)CCCO4)CC1` (configuration not stated): the Potency is 23.5 µM (active).

Take `Cc1ccc(C2=Nc3ccc(Cl)cc3OC2)cc1`: the “viability (% of DMSO)” value was 132%.

Consider `CC1(C)C(N(O)C(=O)Nc2ccc(Cl)cc2)N(c2ccc(Cl)cc2)C(=O)N1CC(=O)NN=CC=Cc1ccc([N+](=O)[O-])o1` (configuration not stated), for which the Potency is 8.33 µM (active).

With `NCC1CCC(C(=O)O)CC1` (configuration not stated), the “viability (% of DMSO)” value is 118%.

As to `Fc1ccc(CNc2ncnc3ccc(F)cc23)cc1`, the “viability (% of DMSO)” value was 114%.

Source of the values: PubChem BioAssay (NCATS).
